DRD3 antagonist: antagonists of human D3 dopamine receptor | max response, negative = inhibition, % | P35462 | AID 652054 | D3R cells, DiscoveRx beta-arrestin luminescence, antagonist mode; active compounds read low | 2.5% of 360,000 active; in the data active means max response below about -50%; inconclusive means no clear call, values can overlap the other calls
Target sequence (P35462 whole entry, looked up): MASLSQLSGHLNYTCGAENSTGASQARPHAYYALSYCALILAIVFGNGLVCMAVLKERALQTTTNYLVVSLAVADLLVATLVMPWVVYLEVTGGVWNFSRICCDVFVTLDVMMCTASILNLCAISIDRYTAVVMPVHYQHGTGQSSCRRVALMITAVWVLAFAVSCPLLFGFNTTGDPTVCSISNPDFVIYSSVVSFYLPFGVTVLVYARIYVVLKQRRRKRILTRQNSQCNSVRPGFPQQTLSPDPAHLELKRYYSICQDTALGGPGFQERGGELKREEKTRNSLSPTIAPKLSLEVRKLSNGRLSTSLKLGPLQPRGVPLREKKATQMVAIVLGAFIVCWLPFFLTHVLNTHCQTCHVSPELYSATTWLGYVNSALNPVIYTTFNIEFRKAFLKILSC
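Cells expressing the human receptor were seeded at 1500 cells/well, incubated overnight at 37 degrees C in 5% CO2, then exposed to library compounds with dopamine controls for 90 minutes at 37 degrees C before luminescent detection.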
SW480 rereplic: DNA re-replication induction in SW480 cells | SW480 DNA re-replication, Hoechst DNA content imaging, 48 h | 1.8% of 340,000 active | Potency, µM (doses to about 46.1 µM), most hits filed as activators | AID 624297; further: nearly all actives have a fitted effect of over 55% in size
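Image-based DNA-content assay: after two days of treatment, nuclei were labelled with the DNA dye Hoechst and imaged, and hits were compounds raising the count of nuclei showing high fluorescence intensity.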
KB-3-1 tox: kills parental KB-3-1 adenocarcinoma cells | AID 1347075 | Potency, µM (doses to about 46.1 µM), usual class: cytotoxic | 1.4% of 400,000 active | KB-3-1 viability, CellTiter-Glo ATP luminescence, 72 h; further: nearly all actives have a fitted effect of over 60% in size
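Cytotoxicity measured as CellTiter-Glo luminescence after 72 h at 37 C. Compound titrations were pinned onto drug-naive KB-3-1 parental adenocarcinoma cells grown in DMEM with 10% FBS, and normalized data fitted to concentration-response curves.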
MCF10A rereplic: inducers of DNA re-replication in MCF 10A breast cells; MCF 10A DNA re-replication, Hoechst nuclear intensity, 48 h; Potency, µM (titrated, usually from 46.1 µM), usual class: activators; 2.9% of 350,000 active; AID 624296; further: nearly all actives have a fitted effect of over 50% in size
KB-V1 cytotox: KB-V1 MDR subline cytotoxicity; KB-V1 MDR cells viability, CellTiter-Glo, 72 h; Potency, µM (titrated, usually from 46.1 µM), actives largely listed as cytotoxic; AID 1347076; 3.4% of 400,000 active; further: nearly all actives have a fitted effect of over 60% in size
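KB-V1, DMEM (no phenol red) + 10% FBS; cpd pin-transferred, titration series; 72 h, 37 degrees C; CellTiter-Glo, luminescence. Data normalized, curve-fit.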
D3 ag: agonists of human D3 dopamine receptor | P35462 | D3R DiscoveRx beta-arrestin cells, luminescence, 90 min | max activation, % | 0.58% of 410,000 active | AID 652048; in the data active means max activation above about 30%
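Cells at 1500/well, incubated overnight, then treated with pinned compounds (dopamine as control) for 90 min at 37 degrees C. DiscoveRx reagent added for 30 - 60 minutes at room temperature; luminescence read.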
A number is an active result; n = inactive; u = inconclusive; x = not tested or not shown; [ ] = remark or other dose. This is a sample that favours compounds with a hit; in the whole collection about 8.9% have one here. Unless noted, the call rests on the fitted dose curve; in most records, active means well fitted curve in the direction sought with a large enough effect; inconclusive means small, poorly fitted or top-dose-only effect, or another doubt; inactive means no such curve, though single readings can be large; an effect the other way counts as inactive or inconclusive.

SMILES	DRD3 antagonist	SW480 rereplic	KB-3-1 tox	MCF10A rereplic	KB-V1 cytotox	D3 ag
COC(=O)c1nnn(-c2nonc2N)c1CN1CCc2ccccc21	n	n	23µM	n	u	n
CCOc1ccc(NC(=O)CNS(=O)(=O)c2ccc(Br)s2)cc1	x	x	n	x	n	n
CCOc1cccc2sc(N3CCN(C(=O)C(C)(C)C)CC3)nc12	x	x	x	x	x	n
Cc1ccccc1CS(=O)(=O)c1ncc(Cl)c(C(=O)Nc2ccc(F)cc2)n1	-83.9	n	n	u	n	n
CCOC(=O)C1CCN(C(=O)c2ccc3c(c2)sc2nc(-c4ccccc4)cn23)CC1	x	x	x	x	x	n
Cc1cc(C(=O)COC(=O)c2ccc(O)cc2)c(C)n1CC1CCCO1 (stereo not drawn)	n	n	n	n	u	n
COc1ccc(/C=N/NC(=O)Nc2cccc3nsnc23)c(OC)c1	n	u	n	u	n	n
COc1ccc(CNC(=O)C(C)Sc2nc3ccccc3c(=O)n2CC2CCCO2)cc1 (stereo not drawn)	n	n	n	n	5.8µM	n
Cc1ccc(NS(=O)(=O)c2ccc3c(c2)C(Cl)(Cl)C(=O)N3)cc1C	x	x	n	x	n	x
COc1ccc(C(=O)NCCc2sc(-c3ccc(Cl)cc3)nc2C)c(OC)c1	x	x	n	x	n	n
COc1cccc(NC(=O)CN(C)C(=O)CSc2ccc3c(c2)OCCO3)c1	n	n	n	n	21µM	n
COc1ccc(Cc2nnc(NC(=O)c3cccc([N+](=O)[O-])c3C)s2)cc1	n	n	n	n	20.6µM	n
COCCNC(=S)NN=C1CCC(c2ccccc2)CC1 (stereo not drawn)	n	u	n	n	n	n
Cc1ccc(C(=O)Nc2ccc3nc(SCC(=O)N4CCCc5ccccc54)sc3c2)cc1	x	x	x	x	x	n
CCOc1ccc(OCC)c(NS(=O)(=O)c2cc(-c3cc(C)no3)ccc2C)c1	x	x	n	x	n	n
COc1ccccc1CNC(=O)c1cccc(S(=O)(=O)N2CCN(c3ccc(F)cc3)CC2)c1	n	n	n	n	n	n
COc1ccccc1N1CCN(C(=O)c2cn(C)c3ccc(S(=O)(=O)N(C)C4CCCCC4)cc3c2=O)CC1	x	x	u	x	n	n
Cc1ccccc1-c1cc(C(=O)Nc2nc3c(s2)CCCC3)c2ccccc2n1	-91	n	n	n	n	n
O=C(c1ccc(Br)cc1)N1CCC(c2nc3ccccc3s2)CC1	x	x	u	x	n	n
Cc1ccc(CNCc2cc3c(C(C)(C)C)nn(-c4ccccc4)c3[nH]c2=O)cc1	u	u	n	u	23.1µM	n
COc1cccc(CN(C(=O)c2oc3ccccc3c2C)C2CCS(=O)(=O)C2)c1 (stereo not drawn)	x	x	n	x	n	n
CC(C)c1ccc(NC(=O)C2CCN(S(=O)(=O)c3cccc4nonc34)CC2)cc1	x	x	n	x	n	n
C=CCn1c(SCC(=O)Nc2cccc(S(N)(=O)=O)c2)nc2sc(C)c(C)c2c1=O	n	n	n	n	23µM	n
O=C(Nc1cccc2oc(=O)ccc12)c1ccc([N+](=O)[O-])cc1[N+](=O)[O-]	n	16µM	u	n	u	n
O=C(NCc1c(Cl)cccc1Oc1ccccc1)c1ccccc1	n	n	n	u	12µM	n
SMILES	DRD3 antagonist	SW480 rereplic	KB-3-1 tox	MCF10A rereplic	KB-V1 cytotox	D3 ag
c1ccc2c(c1)COc1c3ncccc3nn1-2	n	x	n	x	n	n
Cc1cc(NC(=O)CSc2nc(CCC3CCCC3)nc3ccccc23)no1	n	n	n	n[0.0737 µM]	n	n
CC(CC(=O)Nc1ccc2c(c1)c(=O)n(C)n2-c1cccs1)c1ccccc1 (stereo not drawn)	-53	x	u	x	u	n
CC(NC(=O)c1ccc2ccccc2n1)c1ccc(Br)cc1 (stereo not drawn)	n	u	u	23.1µM	n	n
O=[N+]([O-])c1ccc(NCCCc2ccccc2)cc1	n	x	n	x	n	n
Clc1ccccc1N1CCN(Cc2c[nH]c3ccccc23)CC1	-78	n[9.22 µM]	u	u	u	n
Cc1nc(N2CCCCC2)sc1C(=O)c1cccc([N+](=O)[O-])c1	n	n	n	n	u	n
Cc1cc(N/N=C/c2ccc(Cl)cc2)nc(NCc2ccccc2)n1	n	u	n	u	u	n
CCn1c(-c2ccc(C)cc2)nn(CC(=O)NCCc2ccccc2)c1=S	n	n	u	u	u	n
COc1ccc2cc3cc(C(=O)NCc4cccs4)oc3nc2c1	n	n	4.6µM	u	u	n
CCCCC[C@@H](C)N1C[C@@H](COCc2ccccc2)Oc2cc(N3CCC[C@@H]3CO)ccc2S1(=O)=O	n	x	u	x	16µM	n
N=C1C(c2nc3ccccc3[nH]2)=C(O)CN1c1ccccc1	n	u	23.1µM	u	u	n
CC1(C)CC(=O)c2cc(C(=O)Nc3ccc(Br)cc3)c(=O)n(-c3ccc(Cl)cc3)c2C1	x	x	n	x	n	52
O=C(Nc1ccc(Cl)c(C(F)(F)F)c1)C1Cc2c(-c3ccccc3)ccnc2O1 (stereo not drawn)	u	x	n	x	n	n
CCCOc1ccc(NC(=O)CC2C(=O)N(c3ccccc3)C(=O)N2Cc2ccc(F)cc2)cc1 (stereo not drawn)	x	x	x	x	x	n
CCCCN(CC)C(=O)CSc1nc2n[nH]c(C)c2c(=N)n1-c1cccc(C)c1	n	u	n	n	u	n
O=C(NCC(=O)N1CCCCCC1)c1ccc(Br)cc1	n	n	n	n	n	n
O=C(CSc1ncc2c(n1)-c1ccccc1N(Cc1ccc(F)cc1)S2(=O)=O)NCc1ccccc1	x	x	n	x	n	n
CCOC(=O)C1=C(C)NC(C)=C(C(=O)OCC)C1C(=O)OCC(=O)NC(C)c1ccccc1 (stereo not drawn)	n	7.31µM	u	u	u	n
COC(=O)c1ccc(SCC(=O)N2CCC(C)CC2)c([N+](=O)[O-])c1	n	n	n	n	15µM	n
Cc1ccc(-c2nc(C(Cl)Cl)c3ccccc3n2)cc1	-60.0	u	20.6µM	u	20.6µM	n
Cc1nc(-c2ccc(C(=O)Nc3ccccc3F)cc2)cs1	n	n	u	n	12µM	n
CCc1ccc(-c2cn3nc(C)c(C)nc3n2)cc1	n	n	n	u	18.4µM	n
Cc1ccc2c(c1)N(C(=O)C1CCN(S(=O)(=O)c3c(C)noc3/C=C/c3ccccc3F)CC1)CCO2	x	x	x	x	x	n
COc1ccc(OC)c(CNC(=O)c2ccc(C)c(NC(=O)c3nsc4ccccc34)c2)c1	x	x	n	x	n	n
OCc1ccc(O)c2ncccc12	n	16.4µM	u	u	u	n
